# Measured values: the supplement of paper PMC6555819
# Assays:
# Test in all cases: PBM binding z-score (relative to random genomic background probes); higher = stronger binding; sequences stand for … in GC…GCGATTGACAGCGTAGAATGAAGG
# [1] = tested on: PPARg:RXRa DBDmut IVT, anti-RXR (DBD mutation: RXRa K156A/R161A, NR concentration 270 nM, RXRa partner concentration 90 nM)
# Method in brief: (§1)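 Antibodies against each partner of ligand-free nuclear receptor dimers (one per run) detected binding on custom Agilent 4×180K protein-binding microarrays after 1 h incubation. The double-stranded probes had 34-nt variable regions carrying direct-repeat seeds, single-nucleotide variants, half-site ablations and random human genomic background sequences. Binding z-scores, from regression-normalized fluorescence, use the random background probes as reference.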
# [2] = tested on: PPARg:RXRa IVT, anti-PPARg (NR concentration 270 nM, RXRa partner concentration 90 nM)
# Method in brief: as §1
# [3] = tested on: PPARg DBDmut:RXRa IVT, anti-PPARg (DBD mutation: PPARg1 K132A/R137A, NR concentration 270 nM, RXRa partner concentration 90 nM)
# Method in brief: as §1
# [4] = tested on: PPARg DBDmut IVT, anti-PPARg (DBD mutation: PPARg1 K132A/R137A, NR concentration 270 nM)
# Method in brief: as §1
# [5] = tested on: PPARg homodimer (NR concentration 180 nM)
# Method in brief: as §1
# [6] = tested on: PXR:RXRa (NR concentration 270 nM, RXRa partner concentration 90 nM)
# Method in brief: as §1
# [7] = tested on: PXR homodimer (NR concentration 270 nM)
# Method in brief: as §1
# [8] = tested on: RARa:RXR (NR concentration 270 nM, RXRa partner concentration 90 nM)
# Method in brief: as §1
# [9] = tested on: RARa homodimer (NR concentration 270 nM)
# Method in brief: as §1
# [10] = tested on: RARb:RXRa (NR concentration 270 nM, RXRa partner concentration 90 nM)
# Method in brief: as §1
# [11] = tested on: RARb homodimer (NR concentration 270 nM)
# Method in brief: as §1
# [12] = tested on: RARg:RXRa (NR concentration 270 nM, RXRa partner concentration 90 nM)
# Method in brief: as §1
# [13] = tested on: RARg homodimer (NR concentration 270 nM)
# Method in brief: as §1
# [14] = tested on: RXRa DBDmut IVT, anti-RXR (DBD mutation: RXRa K156A/R161A, NR concentration 90 nM)
# Method in brief: as §1
# [15] = tested on: RXRa homodimer (NR concentration 180 nM)
# Method in brief: as §1
# [16] = tested on: THRa:RXRa (NR concentration 90 nM, RXRa partner concentration 90 nM)
# Method in brief: as §1
# [17] = tested on: THRa homodimer (NR concentration 90 nM)
# Method in brief: as §1
# [18] = tested on: VDR homodimer (NR concentration 270 nM)
# Method in brief: as §1
# [19] = tested on: VDR:RXRa (NR concentration 270 nM, RXRa partner concentration 90 nM)
# Method in brief: as §1
Sequence,PBM binding z-score [1],PBM binding z-score [2],PBM binding z-score [3],PBM binding z-score [4],PBM binding z-score [5],PBM binding z-score [6],PBM binding z-score [7],PBM binding z-score [8],PBM binding z-score [9],PBM binding z-score [10],PBM binding z-score [11],PBM binding z-score [12],PBM binding z-score [13],PBM binding z-score [14],PBM binding z-score [15],PBM binding z-score [16],PBM binding z-score [17],PBM binding z-score [18],PBM binding z-score [19]
CAAACTAGGTCAAGGTCAAATTCGGTTTGTGCCA,8.72,8.78,2.45,3.07,4.71,5.45,2.83,5.82,2.26,5.09,5.19,6.03,6.67,3.1,6.24,4.38,3.92,4.1,–
CCTAGCAGGCCACGGTCACTCAAGCATTTCGCTT,2.28,1.83,-0.92,-1.29,0.115,-0.147,-0.385,0.307,-0.0441,1.95,1.74,0.739,1.19,0.229,0.221,0.45,0.288,-0.0513,–
ATATGTGGGTTATCGGGTCATTCAGTTTGCGCAT,7.02,7.14,3.15,3.66,3.07,3.93,7.1,3.81,2.31,2.42,3.15,2.99,2.07,1.99,–,3.45,3.41,4.15,5.21
ATCTCTAGGTGAAAGTTCAGTGAATCCCGAGGAT,5.35,6.32,1.5,0.994,1.52,2.87,1.57,2.87,0.586,3,2.67,2.88,2.27,0.779,2.74,2.19,0.227,1.33,–
ATCGAAAGGTCGTGAGGTGAGTTTACAGAAAGGC,0.311,2.19,0.802,0.81,2.01,4.1,1.52,4.59,0.718,4.08,3.38,4.69,4.07,2.26,5.37,3.57,1.5,3.12,–
TCATATAGGTAATAGGTGAAAGTCGGTGTGGTAA,4.73,4.33,0.889,1.42,1.61,0.866,0.435,1.56,1.65,0.581,0.632,0.482,0.284,1.59,1.53,0.534,0.384,0.435,–
CGAACTAGGTAAAGGACAGTGAATCTCCGCACGC,5.6,4.4,0.46,-0.605,0.363,-0.407,-0.167,-0.453,-0.188,1.21,0.899,0.243,0.583,0.0169,0.286,–,-0.0591,-0.21,-0.323
CGTCAAAGTTCAAGCTAACGTAACAGAAAGCAGC,0.497,1.77,1.34,1.15,3.13,4.47,2.52,3.3,2.21,5.24,3.86,5.65,6.4,4.63,–,1.86,-0.403,3.69,4.18
CGTCAAAGTTCAAGGTAATGTAACAGAAAGCAGC,0.0949,2.03,0.311,0.686,2.57,3.95,2.92,3.38,1.61,5.14,4.04,5.25,6.13,4.23,4.26,2.88,0.964,3.14,–
TTACCAAGGTGACCTGAGGTCGTTGATCCAACTC,1.69,2.92,0.109,-0.145,1.47,5.57,1.38,3.89,-0.101,2.5,3.13,3.18,2.35,0.664,3.64,–,3.94,3.65,4.87
ATATGTAGGTTAGCTGGGGTCATTCCGACTAGGC,6.8,5.93,1.65,0.994,3.16,6.18,3.73,5.3,0.761,2.99,3.77,4.05,2.78,1.93,5.24,4.98,3.21,5.2,–
CCTACTGGGCCAATGTCATTGATCAGTCAAAGCA,3.94,2.99,-0.0732,-0.746,-0.246,-0.427,-0.747,-0.51,-1.11,0.363,0.109,0.114,0.0827,-0.907,-0.139,-0.112,-0.837,-0.862,–
ACTAGTTGGTCACCTGAGGTCACACACAATTCGG,2.55,3.78,1.79,1.35,4.91,6.25,3.12,5.48,2.94,3.91,4.6,4.66,4.96,1.53,–,5.34,5.66,5.13,5.23
CCTACTGGGCCACGTAAGGTCATTGATTCAGTGA,5.56,5.43,0.00703,-0.733,1.14,4.38,1.49,3.25,0.62,3.02,3.87,3.33,3.01,0.502,3.33,–,4.46,2.84,3.69
CCTACTGGGCCATCAGGTGATTGATATCAACGTT,3.79,4.34,0.38,-0.0432,-0.3,-0.668,-0.342,-0.448,-0.0417,0.0448,-0.117,0.0131,0.41,-0.814,-0.272,–,0.389,-0.474,–
AGTCAAAGTTCACTAGGCAACGTAAGATTCAGCT,1.55,3.93,1.31,0.663,1.75,3.81,2.09,3.04,0.611,4.78,3.63,4.84,5.8,4.16,3.89,1.4,-0.365,3.61,–

Sequence,PBM binding z-score [1],PBM binding z-score [2],PBM binding z-score [3],PBM binding z-score [4],PBM binding z-score [5],PBM binding z-score [6],PBM binding z-score [7],PBM binding z-score [8],PBM binding z-score [9],PBM binding z-score [10],PBM binding z-score [11],PBM binding z-score [12],PBM binding z-score [13],PBM binding z-score [14],PBM binding z-score [15],PBM binding z-score [16],PBM binding z-score [17],PBM binding z-score [18],PBM binding z-score [19]
TAGCCTAGGTTATGCGGGCCAGTATAGTGTCGGC,0.00744,0.945,-0.658,-0.513,-0.501,-0.511,-0.854,-0.208,-1.25,0.558,0.219,-0.108,0.272,-0.93,0.14,–,-0.669,-0.934,-0.0997
ACTAGTAGGCCAAGGGTCACTCAAGATTAGTCCG,5.4,6.33,0.82,1.01,2.17,3.24,-0.0548,4.2,0.166,3.61,3.88,4.22,4.21,0.602,4.54,2.6,0.197,1.36,–
CCTTACGGGTCACTCCATGTTATAGCATCGGAGT,2.24,3.12,0.606,0.266,2.26,2.73,0.163,3.26,0.537,3.59,2.87,4.1,3.99,1.59,–,2.84,-0.286,1.46,3.02
GTACCAAGGTGAATAGGTCGTTGATGAGTAGGCG,1.99,2.78,0.41,0.294,1.84,0.719,-0.224,1.72,0.00144,1.94,1.89,2.73,1.44,0.0133,1.92,1.79,0.526,0.496,–
GCTGCTAGGTTAACTGATGGTCAGCTAAAGCTCG,2.43,1.36,-1.35,-0.847,-0.127,0.00634,-0.91,0.512,-1.49,1.54,0.815,1.6,0.672,0.235,–,0.689,-0.683,-0.649,-0.182
CAAACTAGGCCAAGGTCAAAGTCGGTTTGTGCCA,6.88,6.61,0.98,0.266,1.87,4.28,1.2,3.97,0.776,4.07,3.85,4.2,4.17,2.06,3.91,3.77,2.36,3.23,–
CGTCAAAGTTCACCTAAGGTAACGTAAAGCACGC,0.554,2.63,0.556,0.77,3.35,5.29,3.14,4.17,0.893,5.21,4.45,5.95,6.36,4.67,5.09,–,3.11,4.19,4.82
CAAACTAGGTCACCGTAAGGTCAAAGTCCGCATG,8.08,9.03,2.73,1.86,6.09,6.21,2.62,7.31,1.95,5.57,5.88,8.26,7.64,2.47,6.67,–,5.45,4.19,–
ATCGAAAGGTCGAAGGTGAGTACACCCACCCGAA,0.019,2.74,1.5,0.329,1.98,3.49,0.469,4.08,1.18,3.9,2.79,4.39,4.08,1.13,4.96,2.54,-0.0194,2.07,–
ATCGAAAGGTCGCAGGTGAGTATACCCACCCGAA,0.692,2.78,1.46,0.551,1.95,2.89,0.199,3.82,0.721,4.09,3.04,4.73,4.6,0.648,–,2.57,0.171,0.597,3.2
CAAACTAGGTCAAAGGTCAAAGCCGAGCCAACCA,8.36,8.57,2.64,1.45,4.45,6.85,1.41,9.13,2.5,5.94,5.47,8.97,7.51,2.57,10.7,–,1.74,2.99,–
ACTAGGTGGTCAGCTGAGGTCACACACAATTCGG,1.21,3.02,0.296,0.306,1.93,5.62,1.01,4.73,0.58,3.78,4.47,4.04,4.46,0.949,4.06,–,5.08,2.8,–
CCTAGCAGGCGAGGGTCACTCAAGCATTTCGCTT,0.277,0.13,-1.61,-1.34,0.73,1.63,-0.241,2.62,-0.425,2.29,2.36,2.77,1.69,0.212,–,1.79,-0.42,0.128,1.59
CATACTAGGTCAAAGGTCAAAGTCGAGCCAACCA,7.72,8.62,2.89,3.65,3.93,6.81,1.91,8.63,1.65,5.97,5.51,8.9,7.33,3.12,9.95,4.98,2.11,3.51,–
ATCTAAAGGTCGAAGGTGAGTATACCCACCCGAA,0.448,2.65,1.07,0.686,1.22,2.87,0.401,4.15,0.981,3.76,2.54,4.32,3.66,1.74,–,2.21,0.159,0.755,2.95
